# Measured values: PubChem BioAssay (NCI)
# Values joined by “and” are separate entries in the source; they are usually repeats but may differ in a detail not shown here. Equal entries are not always repeated. Compounds without any hit were thinned out: in the full panel of roughly 83,000, 20% have a hit.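 Plates (96-well) were seeded with cells, treated with compound at one concentration, and incubated for 48 hours before percent growth was determined.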 A number with no mark means an inactive call. Active and inactive are the calls of the source. How the source made its calls: active means growth percent below 10; inactive means the rest.
# System: MDA-MB-468 breast
# Experiment: NCI-60 one-dose screen, 48 h (100 = growth as untreated, 0 = no growth, -100 = all killed)
# Settings: 10 µM unless noted
row,Structure (SMILES),growth
1,O=S(=O)(NCCNc1nccc(-c2c(-c3cccc(O)c3)nc3occn23)n1)c1ccccc1,88.4%
2,N#Cc1nn(-c2cc(=O)[nH]c3ccc(Cl)cc23)c(N)c1C#N,110%
3,C=CCn1c(SCC(=O)Nc2ccc(/C(C)=N\O)cc2)nnc1-c1cc(-c2ccccc2)nc2ccccc12,73%
4,COc1ccc(C2=CN3CC=CCC3CC2=O)cc1 (stereo not given),107%
5,CCS/C(Nc1ccccc1)=C(\C#N)C(=O)N/N=C/c1ccc(Cl)cc1Cl,19.6%
6,[2H]c1nc(Nc2ncc(F)c(-c3cc(F)c4nc(C)n(C(C)C)c4c3)n2)c([2H])c([2H])c1CN1CCN(CC)CC1,90.1%
7,Cc1ccc(NC(=O)Nc2nc3ccc([N+](=O)[O-])cc3s2)cc1,-15.6% (active)
8,CCCCCCCC/C=C\CCCCCCCCOc1cccc(CC(=O)NCC[N+]2(C)CCOCC2)c1,86%
9,N#Cc1ccc(OC(=O)Nc2ccc(Cl)c(Cl)c2)cc1,42.9%
10,CCC(=O)Nc1cc2c(cc1Cl)-c1ccccc1C2,97.9%
11,O=C1[C@@H]2Cc3c([nH]c4ccccc34)[C@H](c3ccc(Cl)cc3)N2C(=O)CN1C1CCN(Cc2ccccc2)CC1,23.1%
12,C=CCc1nc2ccccc2s1,-14.5% (active)
13,O=C1Nc2cc(-c3ccc(NC(=O)C4CC4)cc3)ccc2/C1=C/c1ccc[nH]1,0.756% (active)
14,COc1ccc(-c2cn(-c3cccc(C(=O)/C=C/c4cc(OC)c(OC)c(OC)c4)c3)c(=O)[nH]2)cc1OC,98.1%
15,NC(=S)NN=C1CCC(C2CCCCC2)CC1 (stereo not given),50.9% and 46.9%
16,COc1ccc(NC(=S)N/N=C/c2ccccc2SSCCC(=O)OC[C@H]2O[C@H](O)[C@H](O)[C@@H](O)[C@@H]2O)cc1,-8.32% (active)
17,CC[C@H](C)[C@H](NC(=O)[C@H](CCCNC(=N)N)NC(=O)[C@H](Cc1c[nH]c2ccccc12)NC(=O)[C@@H](NC(=O)[C@H](CCCCN)NC(=O)[C@H](CCCCN)NC(=O)[C@@H](NC(=O)[C@@H](NC(=O)[C@@H](NC(=O)[C@H](CCCCN)NC(=O)[C@H](Cc1ccccc1)NC(=O)[C@H](CCCCN)NC(=O)[C@H](CCCCN)NC(=O)[C@H](Cc1ccccc1)NC(=O)[C@@H](NC(=O)[C@@H](N)CCCCN)[C@@H](C)CC)[C@@H](C)O)[C@@H](C)CC)[C@@H](C)CC)C(C)C)C(=O)N[C@@H](Cc1ccccc1)C(=O)NCC(=O)N[C@@H](CCCNC(=N)N)C(=O)N[C@@H](Cc1ccccc1)C(N)=O,28.8%
18,O=[N+]([O-])c1ccc2c(c1)Cc1cc(F)ccc1-2,53.9%
19,NS(=O)(=O)c1ccc(Nc2nc(N/N=C/CCc3ccccc3)nc(Nc3ccccc3)n2)cc1,88.6%
20,COc1cccc(-c2cn3nc(-c4cn(C)c5ccccc45)sc3n2)c1,103%

row,Structure (SMILES),growth
1,COc1ccc2cc1Oc1ccc(cc1)C[C@H]1c3c(cc4c(c3Oc3cc5c(cc3OC)CCN(C)[C@@H]5C2)OCO4)CCN1C,7.08% (active)
2,Cc1cccc(CNc2c3ccccc3nc3ccccc23)c1,-0.391% (active)
3,CCNC(=O)c1[nH]cc(-c2ccccc2)c1-c1cc(OC)c2c(c1OC)OCO2,104%
4,Cc1cc(=O)[nH]c(=O)n1Cc1cn(-c2c3ccccc3nc3ccccc23)nn1,-66.7% (active)
5,COC(=O)C1=C(C)NC(C)=C(C(=O)OCC(C)C)C1c1ccccc1[N+](=O)[O-] (stereo not given),44.7%
6,CCOP(=O)(OCC)/C(=C\N1C(=O)CC(=O)NC1=S)C(=O)OC,107%
7,CC(=O)c1cc2c(o1)C(=O)c1ccccc1C2=O,-40% (active)
8,Cc1cc(Cl)ccc1Nc1nc(C(F)(F)F)ccc1C(=O)NCC(=O)N/N=C/c1c(Cl)cccc1Cl,105%
9,O=C(CCc1nc(-c2cccc(Cl)c2)no1)Nc1ccccn1,83.1%
10,O=C(OCc1ccc2c(Cl)cc(Cl)c(O)c2n1)n1cncn1,14%
11,CC(C)=NOC(C)C(=O)O (stereo not given),106%
12,C=C(CN1CC=CCC1)[C@@H]1CC[C@]2(C(=O)OC)CC[C@]3(C)[C@H](CC[C@@H]4[C@@]5(C)CC[C@H](OC(C)=O)C(C)(C)[C@@H]5CC[C@]43C)[C@@H]12,55.6%
13,O=C(CCN1CCCC1)Nc1ccc2c(Nc3ccccc3)c3ccccc3nc2c1,-14.9% (active)
14,COc1cc(Nc2ncccc2NC(=O)c2cn(Cc3cccc(Oc4ccccc4)c3)nn2)cc(OC)c1,65.9%
15,CCOC(=O)c1c(N)c(C#N)cn1Cc1ccc(Cl)cc1Cl,45.2%
16,COc1cc(C2CC(c3cc(Cl)c(C)cc3O)=NN2c2ccc(S(N)(=O)=O)cc2)cc(OC)c1OC (stereo not given),22.7%
17,Cc1[nH]c(C(=O)Nc2ccc(C(=O)NCC3CCNCC3)cc2OC(C)C)c(Cl)c1Cl,21.5%
18,Cc1cc(Nc2cccc(F)c2)nc(NCc2ccccc2)n1,16.2%
19,CCc1n(Cc2ccc3ccccc3n2)cc[n+]1Cc1ccc2ccccc2n1,-30.1% (active)
20,Cc1ccc(S(=O)(=O)NCCCNc2cc(-c3cn(C(C)(C)C)nc3-c3cccc(O)c3)ccn2)cc1,35.5%
